Structures are written as SMILES. Activity calls are given as the source filed them. How the calls were made is not given here.

Pantothenate synthetase (Mycobacterium tuberculosis (strain ATCC 25618 / H37Rv)), sequence (P9WIL5 whole entry, looked up): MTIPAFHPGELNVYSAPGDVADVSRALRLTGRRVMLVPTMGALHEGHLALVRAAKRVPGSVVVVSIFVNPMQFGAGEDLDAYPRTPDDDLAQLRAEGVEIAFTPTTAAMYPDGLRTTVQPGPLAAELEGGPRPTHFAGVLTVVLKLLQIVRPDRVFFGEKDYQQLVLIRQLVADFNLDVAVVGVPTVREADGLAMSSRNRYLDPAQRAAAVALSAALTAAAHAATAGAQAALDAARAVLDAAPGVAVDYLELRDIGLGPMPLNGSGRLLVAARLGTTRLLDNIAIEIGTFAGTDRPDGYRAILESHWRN

This test addresses Pantothenate synthetase (Mycobacterium tuberculosis (strain ATCC 25618 / H37Rv)) (UniProt P9WIL5). Description: Coupled enzyme confirmation of inhibitors against recombinant Mtb PanC (AID 375).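 Further: 0% = full reaction with vehicle and 100% = no enzyme background.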 The following applies: coupled enzyme assay; at 10 µM, hits give high values.
On to `FC(F)(F)c1cc(-c2ccccc2)nc(N2CCCCC2)n1`, for which the inhibition is 2% (inactive).
The same measure for `CCOC(=O)N1CCC(N(C(=O)Nc2cccc(OC)c2)C(C)CC)CC1` (stereo not given): 0% (inactive).
For `C=CCc1cc(OC)ccc1OCC(O)CN1CCN(c2ccc(OC)cc2)CC1` (stereo not given), the inhibition was 1% (inactive).
The same measure for `CCOc1ccc(NC(=O)CSc2nnc(COc3c(C)cccc3C)o2)cc1`: 1% (inactive); for `COc1ccc(OC)c(S(=O)(=O)Nc2ccccc2C(=O)O)c1`: 6% (inactive).
Take `Cc1ccc(S(=O)(=O)N2C(=O)CCC2C(=O)Nc2ccc3c(c2)OCCO3)cc1` (stereo not given): the inhibition is 0% (inactive).
Take `Cc1ccc(Nc2cc(C)nc3ncnn23)c(Cl)c1`: the inhibition was 0% (inactive).
Take `O=C(c1noc2c1CCc1ccccc1-2)N1CCOCC1`: the inhibition is 0% (inactive).
On to `O=C(Nc1ccc(N2CCOCC2)c(F)c1)c1ccncc1`, for which the inhibition was 0% (inactive).
As for `CCC1(C)Cc2c(sc3nc(SCC(=O)O)[nH]c(=O)c23)CO1` (stereo not given), the inhibition was 0% (inactive).
The same measure for `CCN(CC)S(=O)(=O)c1ccc(NC(=O)CN(c2cccc(F)c2)S(C)(=O)=O)cc1`: 3% (inactive); for `CCC(C)(C(=O)NC1CCCC1)N(C(=O)c1cnccn1)c1c(C)n(C)n(-c2ccccc2)c1=O` (stereo not given): 0% (inactive).
With `Cc1onc(-c2ccccc2)c1C(=O)N1CCOCC1`, the inhibition was 9% (inactive).
Take `Cn1c(SCC(=O)Nc2ccc(F)cc2)nnc1-c1cccnc1`: the inhibition was 0% (inactive).
In the case of `CCCCC[C@H](O)/C=C/C1=C(CCCCCCC(=O)O)C(=O)CC1`, the inhibition was 0% (inactive).
Consider `Cc1ccc(OCc2nnc(SCC(=O)N3CCOCC3)n2C)cc1`, for which the inhibition was 0% (inactive).
The value for `Cc1ccc(-c2nn(-c3ccccc3)cc2/C=C(\C#N)c2cccc(C#N)c2)o1` was 0% (inactive).
For `Cc1nn(-c2ccccc2)c(Cl)c1C(=O)NCC(=O)O`, the inhibition is 0% (inactive).
Consider `O=C(Cn1nnc2c(cnn2-c2ccc(F)cc2)c1=O)c1ccccc1F`, for which the inhibition is 1% (inactive).
As to `CC1=C(C(=O)OCc2ccccc2)C(c2ccc(C)o2)C2=C(CCCC2=O)N1` (stereo not given), the inhibition is 4% (inactive).
For the compound `CC(=O)Nc1ccc(OCC(O)Cn2nc(C)nc2C)cc1` (stereo not given), the inhibition is 4% (inactive).
In the case of `CCC(=O)O[C@@H]1CC(=O)O[C@H](C)CC=CC=C[C@@H](O)[C@H](C)C[C@H](CC=O)[C@H](O[C@H]2O[C@H](C)[C@@H](O[C@H]3C[C@@](C)(O)[C@@H](OC(=O)CC)[C@H](C)O3)[C@H](N(C)C)[C@H]2O)[C@H]1OC`, the inhibition was 4% (inactive).
For `O=C(c1cc2cc(Cl)cc(Cl)c2oc1=O)N1CCOCC1`, the inhibition is 0% (inactive).
The value for `O=[N+]([O-])c1cccc2cn[nH]c12` was 0% (inactive); that for `CCOC(=O)c1cccc(NC(=O)CSc2nc3cccnc3n2C)c1` was 0% (inactive).
As for `O=S(=O)(Nc1ncccn1)c1ccc(Nc2ncnc3ccccc23)cc1`, the inhibition was 6% (inactive).
With `CC(C)(S)[C@@H](N)C(=O)O`, the inhibition is 4% (inactive).
As for `CC(COc1ccccc1)N(CCCl)Cc1ccccc1` (stereo not given), the inhibition was 0% (inactive).
In the case of `CCS(=O)(=O)N1CCC(C(=O)NC2CCCCCCC2)CC1`, the inhibition is 1% (inactive).
The same measure for `Cc1ccc(NC(=O)CS(=O)CC(=O)NCC2CCCO2)cc1` (stereo not given): 0% (inactive).
The value for `COCCCNC(=O)CSc1nc2ccc(N3CCOCC3)cc2c(=O)n1CCc1ccccc1` was 0% (inactive); that for `CS(=O)(=O)N(CC(=O)NCc1ccccn1)c1ccc2c(c1)OCCO2` was 0% (inactive); that for `Cc1cc(NC(=O)CSc2nc3c(c(=O)n2Cc2ccccc2)SC(C)C3)no1` (stereo not given) was 0% (inactive).
As to `CCC(C)c1ccc(NC(=O)c2cccnc2)cc1` (stereo not given), the inhibition is 9% (inactive).
`CC1(C)CC(=O)c2cnc(NC(=O)CSc3nc4ccccc4o3)nc2C1`: the inhibition was 0% (inactive).
Turning to `CC1=C(C(N)=O)C(c2ccncc2)n2nc(-c3ccccc3Cl)nc2N1` (stereo not given), the inhibition was 0% (inactive).
On to `COc1ccc(C(c2nnnn2C2CCCC2)N2CCC(C)CC2)c(OC)c1` (stereo not given), for which the inhibition is 3% (inactive).
The value for `O=C(NCCC1=CCCCC1)C1CCN(S(=O)(=O)c2cnc[nH]2)CC1` was 2% (inactive); that for `NC(=O)c1c(NC(=O)CN2CCCC2)sc2c1CCCC2` was 4% (inactive); that for `Cc1ccc(-c2nn(C)c(=O)c3ccccc23)cc1S(=O)(=O)NCCN1CCOCC1` was 2% (inactive).

For orientation: inhibition means the drop in the measured response relative to a control, in per cent.

Source of the values: PubChem BioAssay.
